# Screens: PubChem BioAssay, several laboratories
# This excerpt belongs to a sample that is enriched for hits.
# RmlC RmlD mix – RmlC/RmlD inhibition, mixture screen | inhibition, % at 5.5 µM | 0.39% of 110,000 active | AID 1532 | RmlC/RmlD coupled enzyme inhibition, 384-well mixture HTS; in the data active means inhibition above about 30%, passing the limit was not always enough; inconclusive means no clear call, values can overlap the other calls
# HIV RNase H inh-1 – blocks HIV-1 RNase H cleavage of RNA/DNA duplex. P04585. RT-RNase H RNA/DNA duplex cleavage, fluorescence. inhibition, % at 10 µM. 1.9% of 65,000 active; in the data active means inhibition above about 50%
# HIV RNase H inh-2 – confirmation of HIV-1 reverse transcriptase RNase H inhibitors | shares compounds with HIV RNase H inh-1 | Recombinant RT RNase H, fluorescent RNA/DNA duplex cleavage | inhibition, % at 10 µM | 39% of 1,000 active; in the data active means inhibition above about 48%; inconclusive means no clear call, values can overlap the other calls
# * marks the source's active call; other numbers are inactive results; ? = inconclusive; nt = no result given.
SMILES,RmlC RmlD mix,HIV RNase H inh-1,HIV RNase H inh-2
CC(CC1C(C#N)=C(N)SC(N)=C1C#N)c1ccccc1 (stereo unspecified),-15,38,nt
Cc1ccc(NC(=O)c2ccc3c(c2)N(CC(=O)N2CCCCC2)C(=O)C(C)(C)O3)cc1,-14,-11,nt
c1ccc(OCc2nn3c(Cn4cnc5ccccc54)nnc3s2)cc1,8,38,nt
Cc1cccc(C)c1NC(=O)Cn1nc(-c2ccccc2)nc1-c1ccccc1,8,nt,nt
Cc1cnc(NC(=O)c2c(O)c3cccc4c3n(c2=O)CCC4)s1,3,-6,nt
Cc1cccc(CN2C[C@]34CC[C@@H](C[C@@H]3S2(=O)=O)O4)c1,7,nt,nt
O=C(NCCc1ccccc1)c1c(O)c2cccc3c2n(c1=O)CC3,10,74*,84*
COc1ccc(OCc2nnc(SCC(=O)N3CCCc4ccccc43)n2-c2ccc(C)cc2)cc1,-16,nt,nt
COC(=O)Oc1ccc(/C=N/NC(=O)CN(c2ccccc2Cl)S(C)(=O)=O)cc1OC,-6,nt,nt
COCCn1c(SCC(=O)c2[nH]c(C)c(C(C)=O)c2C)nc2ccccc21,-8,1,nt
CCN(CC)C(=O)Cn1nnc(-c2ccc(C)o2)n1,5,3,nt
COCCCN=C(c1ccco1)n1c(=S)nc(-c2ccco2)n(CCCOC)c1=S,4,63*,3
Cc1occc1-c1nnc(SCC(=O)N2CCc3ccccc32)o1,5,-2,nt
COc1ccc(-c2cc(C(F)(F)F)n3nc(C(=O)Nc4cc(C)on4)cc3n2)cc1OC,nt,-14,nt
COc1ccc(Oc2c(C)oc3c(CN4CCOCC4)c(O)ccc3c2=O)cc1,10,nt,nt
Nc1ccccc1CNc1nc(NCCO)nc2c1ncn2CCN1CCOCC1,9,nt,nt
c1c2c(cc3sc(N4CCOCC4)nc13)OCO2,-26,72*,62*
COCCOc1cc(-n2ccnc2SC)c(Cl)cc1Cl,-5,nt,nt
CCSc1ccccc1C(=O)Nc1nncs1,9,56*,18
O=c1[nH]c(=O)n(Cc2ccco2)c2c1C(C(F)(F)F)(C(F)(F)F)N=C(C1CCCCC1)N2,9,70*,29
Nc1c(Cl)cc(-c2csc(N3CCCC3c3nc4cc(Cl)c(N5CCCCC5)cc4n3CCOCCO)n2)cc1Cl (stereo unspecified),7,nt,nt
O=C1CC2(CCCC2)Oc2ccc(F)cc21,1,nt,nt
Cc1ccc([N+](=O)[O-])cc1N=Cc1ccc(Br)s1,6,nt,nt
CCC(C(=O)NCc1ccccc1OC)n1nc(C)n2c(cc3occc32)c1=O (stereo unspecified),1,nt,nt
O=C(CSc1nnc(-c2cccs2)n1-c1cccc(Cl)c1)c1cccc2c1OCCO2,8,nt,nt
SMILES,RmlC RmlD mix,HIV RNase H inh-1,HIV RNase H inh-2
CCc1cccc(NC(=O)CN(c2ccc(OC)cc2)S(=O)(=O)c2c(C)n[nH]c2C)c1,1,-6,nt
CCCc1cc(C(=O)Nc2cccc(C(C)=O)c2)no1,3,-7,nt
CN1CCCC1CCNc1ccc2sc3ccccc3c(=O)c2c1 (stereo unspecified),-11,nt,nt
O=C(CSc1nnnn1-c1ccc2c(c1)OCCO2)OC1CCCCC1,7,87*,28
NC(=O)c1cc(-c2ccccc2)sc1NC(=O)Cc1ccc(S(=O)(=O)N2CCOCC2)s1,-4,58*,67*
COc1c2c(c(C)c3c1C(=O)OC3)O[C@@]1(C)CC[C@@]3(O)C(C)(C)OC(=O)CC[C@]3(C)[C@H]1C2,1,nt,nt
C=CCOc1ccc(CC2C(=O)N(C)C(=O)N(C)C2=O)cc1,5,56*,88*
C[C@H]1CCC[C@@]2(O[C@H](CCO)C[C@H](O)[C@H]2O)O1,-10,nt,nt
Cc1ccc(-n2c(N)c(C(N)=O)sc2=S)c(C)c1,nt,65*,nt
S=C(c1ccc(N2CCCC2)cc1)N1CCCCC1,8,6,nt
Cc1nn(C)c(C)c1S(=O)(=O)N(CC(=O)N1CCc2ccccc2C1)c1ccc(C(C)C)cc1,7,nt,nt
N#C/C(C(=O)c1ccccc1)=C1/SC=C(N)N1c1ccccc1,-2,64*,nt
CCCc1cc(=O)oc2c(CN3CCOCC3)c(O)ccc12,166,nt,nt
Cn1c(C(=O)OCC(=O)NCCc2ccccc2)cc2sccc21,2,6,nt
COc1ccc(C(=O)Nc2oc(-c3ccccc3)c(-c3ccccc3)c2C#N)cc1OC,3,62*,?
O=C(Nc1ccccc1NC(=O)NC1CCCCC1)NC1CCCCC1,11,69*,nt
O=C(CSc1n[nH]c(-c2ccncc2)n1)c1ccccc1,4,-5,nt
COC(=O)c1ccc2c(c1)N(Cc1nc(-c3cccc(C)c3)oc1C)C(=O)C1CCCN21 (stereo unspecified),4,71*,67*
CCOc1ccccc1NC(=O)C1CC(=O)n2ncnc2N1 (stereo unspecified),-18,nt,nt
CCOC(=O)c1c(NC(=O)CSc2nnc(Cc3ccccc3)o2)sc(C(C)=O)c1C,3,nt,nt
COc1ccccc1-c1nnc2n1N=C(c1ccc(O)c(O)c1)CS2,-12,94*,58*
Clc1ccccc1-c1nn2c(-c3ccncc3)nnc2s1,6,87*,57*
